Reference: PubChem BioAssay AID1851 (National Center for Advancing Translational Sciences (NCATS), 2009)
Out of some 16,000 compounds screened, about 5,700 (36%) were called active. Inconclusive results (about 24%) are left out. Calls follow the shape of the dose curve; as a rule, active = well fitted curve in the direction sought with a large enough effect; inconclusive = small, poorly fitted or top-dose-only effect, or effect the other way; inactive = no such curve, though single readings can be large or run the other way. The list shows a part of the results.

Target: Cytochrome P450 1A2 (Homo sapiens) (UniProt P05177)
Sequence (P05177 whole entry, looked up): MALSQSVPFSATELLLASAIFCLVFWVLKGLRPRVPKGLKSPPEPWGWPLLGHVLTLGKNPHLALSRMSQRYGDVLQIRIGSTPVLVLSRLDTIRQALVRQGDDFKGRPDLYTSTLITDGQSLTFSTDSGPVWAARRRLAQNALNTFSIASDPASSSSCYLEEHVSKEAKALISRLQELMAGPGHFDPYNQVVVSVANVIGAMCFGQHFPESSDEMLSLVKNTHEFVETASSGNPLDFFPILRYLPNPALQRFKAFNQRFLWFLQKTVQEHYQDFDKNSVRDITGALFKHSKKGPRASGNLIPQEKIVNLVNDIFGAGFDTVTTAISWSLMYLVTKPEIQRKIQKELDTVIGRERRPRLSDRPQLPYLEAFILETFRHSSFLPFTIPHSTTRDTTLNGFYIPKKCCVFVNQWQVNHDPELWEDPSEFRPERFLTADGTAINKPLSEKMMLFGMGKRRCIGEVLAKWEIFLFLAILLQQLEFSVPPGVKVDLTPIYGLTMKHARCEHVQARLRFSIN
Assay: Cytochrome panel assay with activity outcomes
Conditions: recombinant CYP, pro-luciferin dealkylation, luminescence, p450-cyp1a2; series mostly up to 57.1 µM
% is scaled to controls: 0 for no effect and ±100 for the full control effect.

activity, negative = inhibition, inactive:
O=C(O)C12CC3(C(=O)O)CC(C(=O)O)(CC(C(=O)O)(C1)C3=O)C2=O -4.32% [at 2.29 µM], COC(=O)[C@@H]1[C@@H]2C[C@H]3c4[nH]c5ccccc5c4CCN3C[C@@H]2CC[C@@H]1OS(=O)(=O)O -10.3% [at 2.29 µM], COC(=O)[C@@H]1O[C@@H](SCCN)[C@@H](O)[C@H](O)[C@H]1O 10.2% [at 2.29 µM], O=C(O)c1cscc1Cc1cccs1 -18.8% [at 11.4 µM], Cn1c(=O)c2[nH]c(CCCc3ccc([N+](=O)[O-])cc3)nc2n(C)c1=O -18.9% [at 11.4 µM], CN(C)CCCN1CCC2(CCC(C(C)(C)C)CC2)CC1 -1.31% [at 11.4 µM], O=C(O)C[C@H](S)C(=O)O -2.96% [at 11.4 µM]

AC50, active:
CN(C)/C(CN1CCN(C=O)CC1)=C1\N=C(c2ccccc2)OC1=O 14.1 µM, CC(C)OC(=O)C(C)(C)Oc1ccc(C(=O)c2ccc(Cl)cc2)cc1 5.01 µM, Cc1ccsc1-c1nc(-c2ccccc2)c(-c2ccccc2)[nH]1 1.12 µM, Cc1oncc1C(=O)Nc1ccc(C(F)(F)F)cc1 0.0631 µM, Cc1ccc(C(=O)Nc2cccc(-c3cnc4ccccc4n3)c2)cc1 0.891 µM, CN(C)c1ccc(-c2cncnc2Nc2ccc(F)cc2)cc1 0.501 µM, CN1CCN(c2nc(-c3ccoc3)nc3ccccc23)CC1 1.26 µM, COc1ccccc1C(=O)NCCn1cc(SCC(=O)Nc2nnc(C)s2)c2ccccc21 12.6 µM, O=C1N=C(N2CCOCC2)S/C1=C/c1cccs1 5.62 µM, O=C(Cc1ccccc1)N/N=C/c1ccccc1OCc1ccc(Cl)cc1 2.24 µM, CCCCNC(=S)NNC(=O)CCn1nc(C)c(Br)c1C 14.1 µM, CCNCc1cc(OCC)c(OCC(=O)NCCc2ccccc2)cc1Cl 1.78 µM, Cc1ccc(/C=N/NC(=O)c2cccs2)cc1[N+](=O)[O-] 2.24 µM, CCOC(=O)C1=C(C)NC2(O)c3ccccc3C(=O)C12O (configuration not stated) 20 µM, CCn1c(-c2nonc2NC(=O)c2ccccc2)nc2ccccc21 0.891 µM, Cc1cc(C)cc(Oc2coc3cc(OC(=O)c4cccs4)ccc3c2=O)c1 2 µM, O=C1S/C(=C/c2ccc(N3CCOCC3)o2)C(=O)N1Cc1ccc(F)cc1 3.55 µM, CC(=O)NCCNc1ncnc2ccc(-c3ccoc3)cc12 12.6 µM, COc1ccccc1CNc1ccnc(-c2ccoc2)n1 1.58 µM, CC(=O)c1cccc(NC(=O)CSCc2ccccc2)c1 2 µM, Clc1ccccc1-c1nc(-n2ccnc2)c2ccccc2n1 0.158 µM, CC(=O)NCCNc1nc(-c2c(C)noc2C)nc2ccccc12 1.58 µM, COc1cc(/C=C(\C#N)C(N)=O)cc(CSc2nc3ccccc3s2)c1O 1.26 µM, COc1ccc(/C=N/NC(N)=S)cc1OC(=O)c1cccc2ccccc12 1.58 µM, O=C(c1cnc(-c2ccccc2)s1)c1ccc(Cl)cc1Cl 1.12 µM, O=C(CSCc1c(Cl)cccc1Cl)NCc1cccnc1 5.01 µM, O=Nc1c(O)n(Cc2ccc(Cl)cc2)c2ccccc12 14.1 µM, N=C1/C(=C/c2cccs2)C(=O)N=C2SN=C(SCc3ccccc3)N12 15.8 µM, Cn1c(=O)c(-c2ccccc2)nc2cnc(N3CCOCC3)nc21 2 µM

AC50, inactive:
C/C=C1\C(=O)C[C@@H]2[C@@H]3CCC4=CC(=O)CC[C@@]4(C)[C@H]3CC[C@@]12C, COc1cc2cc(CN(CCCO)S(=O)(=O)c3ccccc3Cl)c(=O)[nH]c2cc1OC, COc1ccc2c(c1)CCCC21NC(=O)N(CC(N)=O)C1=O (configuration not stated), O=C(c1cnc(N2CCN(c3ncccn3)CC2)c2ccccc12)N1CCN(c2ncccn2)CC1, COC(=O)N1CCC2(CCCN(Cc3ccc(C#N)cc3)C2)CC1, CN(C)CC/C=C1\c2ccccc2CSc2ccccc21, O=c1[nH]c(=O)n(Cc2ccco2)c2c1C(C(F)(F)F)(C(F)(F)F)N=C(CCC1CCCCC1)N2, Cn1c2c(c(=O)n(C)c1=O)CN(CCN1CCNCC1)CN2, O=C(CCn1c(=S)[nH]c2ccccc2c1=O)NCCCN1CCOCC1, Cc1ccc(OCC(=O)NNC(=O)CCC(=O)NCc2ccccc2)cc1, Cc1sc(NC(=O)c2ccc(OCC(C)C)cc2)c(C(N)=O)c1-c1ccc(Cl)cc1Cl, CCS(=O)(=O)N1CCC(C(=O)NCc2ccc(F)cc2Cl)CC1, COC(=O)C(NS(=O)(=O)c1ccc(NC(C)=O)cc1)C(C)C (configuration not stated), O=C(Nc1ccc2c(c1)nc1n2CCN(C2CCCCC2)C1)NC1CCCCC1, COc1ccc(OCC(=O)NNC(=O)c2ccc(-c3ccccc3)cc2)cc1, CN[C@H]1[C@@H](O[C@@H]2[C@H](O[C@@H]3[C@@H](O)[C@@H](O)[C@@H](N=C(N)N)[C@@H](O)[C@@H]3N=C(N)N)O[C@H](C)[C@@]2(O)C=O)O[C@@H](CO)[C@@H](O)[C@H]1O, CC[N+](CC)(CC)CC(=O)Nc1c(C)cccc1C, CC(=O)N1CCC2(CCN(Cc3ccncc3)CC2)CC1, CCOc1ccc(-n2c(SCC(=O)Nc3ccc(OC)cc3OC)nc3c(c2=O)SCC3)cc1, Cc1ccccc1OCC(O)Cn1c(NCc2ccccc2)nc2c1c(=O)[nH]c(=O)n2C (configuration not stated), CCCC[C@H]1C[C@@H]1[C@@H]1N(P(=O)(c2ccccc2)c2ccccc2)[C@](CO)(c2ccccc2)CC12CC2
